# Bioassay records deposited in PubChem BioAssay by The Scripps Research Institute Molecular Screening Center.
# MBD2 inh: inhibitors of human MBD2 binding to methylated oligonucleotide; Q9UBB5; TR-FRET; inhibition, % at 4.4 µM; hit rate 0.31% among 370,000; AID 686964; in the data active = inhibition above about 13%
# LEDGF integ inh: blocks HIV-1 LEDGF/p75-dependent DNA integration | TR-FRET IN-LEDGF/p75 DNA integration, Eu/Cy5 | inhibition, % at 3.7 µM | hit rate 0.64% among 370,000;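 active = inhibition above the screen-wide mean plus 3 SD, cut at about 13% in these data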;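 note: signal is the Cy5 over europium emission ratio at 671 and 618 nm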
# UHRF1 MBD2 ctr: human UHRF1 methylated DNA binding inhibitors; Q96T88; UHRF1 binding to methylated oligo, TR-FRET; inhibition, % at 4.4 µM; hit rate 0.75% among 370,000; in the data active = inhibition above about 21%;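 note: UHRF1 SRA domain binding a hemimethylated CpG hairpin DNA probe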
# PRMT1 FP inh: blocks human protein arginine methyltransferase 1. Q99873. recombinant PRMT1, activity-based probe fluorescence polarization. inhibition, % at 2.79 µM. hit rate 1.3% among 370,000. AID 652257;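 active = inhibition above about 21% made by adding two undisclosed values, limit read from the data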
# Target sequence (Q99873 whole entry, looked up): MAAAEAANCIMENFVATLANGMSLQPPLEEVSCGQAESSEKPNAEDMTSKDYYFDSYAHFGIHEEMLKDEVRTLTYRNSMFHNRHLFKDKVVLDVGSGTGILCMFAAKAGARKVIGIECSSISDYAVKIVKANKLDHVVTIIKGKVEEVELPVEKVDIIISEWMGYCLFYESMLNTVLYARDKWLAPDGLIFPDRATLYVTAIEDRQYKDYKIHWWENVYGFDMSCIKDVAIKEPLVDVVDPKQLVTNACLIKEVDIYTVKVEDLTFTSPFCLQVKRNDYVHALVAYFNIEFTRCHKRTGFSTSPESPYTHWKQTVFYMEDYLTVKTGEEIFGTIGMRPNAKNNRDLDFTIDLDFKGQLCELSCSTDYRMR
# PRMT1 inh conf: confirmation of human PRMT1 inhibitors; hit rate 42% among 3,300; AID 687036; shares compounds with PRMT1 FP inh; recombinant His-PRMT1, activity-based probe fluorescence polarization; inhibition, % at 2.79 µM;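 active = mean inhibition across replicates above the hit cutoff derived for the earlier primary screen, cut at about 22% in these data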
# A number is an active result; n = inactive; x = no result shown. In the library only some 2.5% were active in any assay of this set; here they are far more common.
SMILES,MBD2 inh,LEDGF integ inh,UHRF1 MBD2 ctr,PRMT1 FP inh,PRMT1 inh conf
Cc1snc(SCC(=O)c2ccc([N+](=O)[O-])cc2)c1C#N,n,n,n,47,53
CC1CC2=C(NC(=S)NC2c2ccc(F)cc2)/C(=C/c2ccc(F)cc2)C1 (configuration not stated),n,n,n,49,22
Cc1ccc(NC(=O)c2cc(-c3ccc(C)o3)nc3ccccc23)cc1,n,n,n,49,25
CNCc1ccccc1Sc1cccc(O)c1,n,n,n,n,x
COc1ccc(CCNC(=O)CSc2nc3[nH]c(=O)cc(O)c3s2)cc1,n,n,n,29,n
CN(Cc1ccc(Cl)cc1Cl)C(=O)C1CSC2(C)CCC(=O)N12 (configuration not stated),n,n,n,n,x
O=C1/C(=C/c2cccs2)SC(=S)N1NS(=O)(=O)c1ccccc1,n,n,n,n,x
CCN(Cc1nc(-c2ccccc2)no1)C(=O)c1ccoc1C,n,n,n,n,x
Cc1cc(C)cc(N2C(=O)CC(Sc3ccccc3C(=O)O)C2=O)c1 (configuration not stated),n,n,n,49,n
CN(C(=O)c1ccc(NC(=O)Cc2ccc(NC(=O)C3CCCN(C(=O)c4ccccc4)C3)cc2)cc1)C1CCCC1 (configuration not stated),n,n,n,n,x
Cc1cc(C)c(N2C(=O)CC(Sc3ccccc3N)C2=O)c(C)c1 (configuration not stated),n,n,n,34,n
CCSc1nnc(N2C(=O)C(O)=C(C(=O)c3ccco3)C2c2cccc(OC)c2)s1 (configuration not stated),n,n,n,30.8,n
CC12CC(O)C3c4ccc(O)cc4CCC3C1CC/C2=N\O (configuration not stated),n,n,n,n,x
N#CC1=C(c2ccc(-c3ccccc3)cc2)COC1=O,n,n,n,n,x
O=C(Cn1sc2ccccc2c1=O)Nc1ccc(F)cc1,n,n,n,91,91
Cn1ccnc1C(=O)O[C@@H]1CCC[C@@]2(C(=O)N(Cc3ccccc3)c3ccccc32)[C@H]1NC(=O)CCc1ccccc1,n,n,n,n,x
O=C(NNc1ccc(Cl)cc1)c1c(F)cccc1Cl,n,n,n,n,x
O=C(O)c1ccc(S(=O)(=O)c2ccc(Sc3ccc(C(=O)O)c(C(=O)O)c3)cc2)cc1,n,n,n,n,x
O=C(CC(Nc1ccccc1Cl)C(=O)O)c1ccccc1 (configuration not stated),n,n,n,30.8,n
COc1cc(NC(=O)C2(C)CCN2C(C)C)cc(OC)c1OC (configuration not stated),n,n,n,n,x
Cc1ccc(/C=N/n2cc(-c3ccccc3)[nH]c2=S)s1,n,n,n,27.8,n
O=c1c2ccccc2nc2n1CCCCC2,n,n,n,n,x
Cc1cccc(N2C(=O)CC(Sc3ccccc3C(=O)O)C2=O)c1 (configuration not stated),n,n,n,60,22
CCNc1nc(NCC)n2c(SCC(=O)Nc3ccccc3F)nnc2n1,n,n,n,27.1,n
CN(C)c1ccc(N2C(=O)CC(Sc3ccccc3C(=O)O)C2=O)cc1 (configuration not stated),n,n,n,82,43
SMILES,MBD2 inh,LEDGF integ inh,UHRF1 MBD2 ctr,PRMT1 FP inh,PRMT1 inh conf
CCOC(=O)c1sc(NC(=O)c2cc(-c3ccc(C)cc3)nc3ccccc23)c(C#N)c1C,n,n,n,n,x
CCOC(=O)N1C(=O)C[C@](Sc2ccc(OC)cc2)(C(=O)N(C)C)[C@H]1c1ccc(OC)cc1,n,n,n,46,37
Nc1nc(-c2cc(Cl)cc(Cl)c2OC(F)F)cs1,n,n,n,n,x
O=C1c2ccccc2C(c2nnnn2-c2ccc3c(c2)OCCO3)N1CCCN1CCOCC1 (configuration not stated),n,n,n,n,x
COc1ccc2c(c1OC)C(=O)N1c3ccccc3N=C(c3ccc([N+](=O)[O-])cc3)CC21 (configuration not stated),n,n,n,32,n
COc1ccc(-n2c(COc3ccc(Cl)cc3Cl)n[nH]c2=S)cc1,n,n,n,27,n
COc1ccc(-c2cn(-c3ccc(C)c(Cl)c3)c(=S)[nH]2)cc1OC,n,n,n,n,x
COc1ccc(N2C(=O)CC(Sc3nc(C)cc(C)c3C#N)C2=O)cc1 (configuration not stated),n,n,n,n,x
CC(C)(C)OC(=O)CC1(C#N)c2ccccc2C(Br)=CN1C(=O)c1ccccc1 (configuration not stated),n,n,n,n,x
O=C(OCc1cc(=O)n2c(n1)sc1ccccc12)c1ccc(O)cc1O,n,n,n,n,x
Cc1cc2cc(C=C(C#N)C#N)c(Cl)nc2cc1C,n,n,n,86,n
